Screens as filed in PubChem BioAssay.
Only some compounds are listed: those with a hit (about 1.6% of all), similar ones and a draw of the others.
ATG4B inhibitor: blocks human ATG4B protease cleavage of LC3 substrate; Q9Y4P1; ATG4B cleavage of LC3-PLA2, NBD-HPC fluorescence, 1 h; inhibition, % at 8.33 µM; hit rate 0.51% among 340,000; in the data active = inhibition above about 40%
Efflux pump inh: blocks antifungal efflux pumps in multiplex yeast assay; S. cerevisiae Candida pump triplex, Nile Red efflux; inhibition, % at 10 µM; hit rate 0.44% among 330,000; AID 485275;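 active = plate passing quality check with inhibition over a set limit, or well fluorescence over plate mean plus 4 SD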;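 note: Nile Red retained in pooled yeast measured as flow cytometry median fluorescence; 0% = buffer negative control and 100% = Enniatin B positive control; higher means more Nile Red kept so more efflux inhibition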
Yeast superoxide: yeast age-related superoxide inhibition as caloric restriction mimetic; hit rate 0.18% among 330,000; AID 2690; S. cerevisiae aged cells, superoxide DHE fluorescence; active compounds read low; superoxide response (% of plate mean), % at 10 µM;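 active = superoxide response under a set limit, about three screen SD below normal, cut at about 65% in these data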;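 note: yeast aged for seven days with compound at 30 °C before DHE staining; 100% = average MFI of all compound-treated wells on the plate with controls excluded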
GRK2 aptamer HTS: human GRK2 inhibition via aptamer displacement; P25098; bead flow cytometry, FAM-aptamer displacement from GRK2; inhibition of aptamer binding, % at 10 µM; hit rate 0.59% among 330,000;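 active = inhibition of aptamer binding above 40%, roughly 3 SD of noise, on plates passing a quality check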;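 note: median bead fluorescence of bound FAM aptamer so fluorescent compounds give negative values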
Target sequence (P25098 whole entry, looked up): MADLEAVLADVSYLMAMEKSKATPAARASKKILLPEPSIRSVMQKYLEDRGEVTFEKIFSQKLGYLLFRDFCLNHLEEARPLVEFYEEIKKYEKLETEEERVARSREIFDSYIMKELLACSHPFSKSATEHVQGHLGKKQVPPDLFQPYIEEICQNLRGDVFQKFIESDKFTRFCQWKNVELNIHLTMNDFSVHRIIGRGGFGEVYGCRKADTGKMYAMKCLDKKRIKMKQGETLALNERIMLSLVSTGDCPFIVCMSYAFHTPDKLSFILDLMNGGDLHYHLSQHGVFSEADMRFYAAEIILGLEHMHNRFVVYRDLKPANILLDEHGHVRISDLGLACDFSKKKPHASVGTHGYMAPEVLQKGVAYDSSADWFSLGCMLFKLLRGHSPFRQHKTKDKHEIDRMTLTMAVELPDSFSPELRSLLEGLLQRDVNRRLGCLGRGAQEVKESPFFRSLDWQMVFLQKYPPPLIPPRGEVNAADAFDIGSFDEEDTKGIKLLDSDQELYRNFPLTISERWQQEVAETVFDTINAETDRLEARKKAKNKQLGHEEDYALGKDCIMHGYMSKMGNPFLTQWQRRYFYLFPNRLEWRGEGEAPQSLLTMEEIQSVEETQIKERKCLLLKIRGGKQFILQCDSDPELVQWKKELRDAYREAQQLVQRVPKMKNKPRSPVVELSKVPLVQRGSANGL
CR mimetic CP: confirmation of caloric restriction mimetics inhibiting yeast age-related superoxide. hit rate 1% among 850. AID 434994. shares compounds with Yeast superoxide. superoxide response (% of plate), % at 10 µM. S. cerevisiae aging, superoxide DHE fluorescence; active compounds read low;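 active = superoxide signal below 65% of the plate average of sample wells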;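 note: cells aged with compound for 7 days at 30 degrees C before staining; 100% equals mean DHE fluorescence of all compound wells on the plate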
DHE counter: counter-screen for compounds affecting DHE oxidation and fluorescence in yeast. shares compounds with Yeast superoxide. S. cerevisiae BY4741, flow cytometry; active compounds read low. fluorescence response, % at 10 µM. 850 tested, under 10 active;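 active = fluorescence response below 15%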;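 note: percent of the mean fluorescence averaged over all compound wells on the plate; lower means stronger quenching of DHE signal or ROS scavenging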
* = called active by the depositor; / = no result given.

SMILES | ATG4B inhibitor | Efflux pump inh | Yeast superoxide | GRK2 aptamer HTS | CR mimetic CP | DHE counter
CNS(=O)(=O)c1cc(-c2nnc(Nc3ccc(NC(C)=O)cc3)c3ccccc23)ccc1C | -11 | 0 | 51* | 0 | 104 | 96
Cc1cc(SCC(=O)N2CCCC2=O)nc2c(C)cccc12 | 0 | 0 | 84 | 1 | / | /
Cc1ccccc1NC(=O)CSc1nnnn1C | 1 | 0 | 60* | 0 | 101 | 94
CCn1c2ccccc2c2cc(N)ccc21 | -13 | 0 | 99 | 0 | 96 | 96
COc1cccc(C(=O)NNC2OC(CO)C(O)C2O)c1 (configuration not stated) | -2 | 0 | 98 | 0 | / | /
CC(C)(C)/C=N/NC(=O)CNC(=O)c1ccc2c(c1)OCCO2 | -4 | 0 | 98 | 3 | / | /
COc1ccccc1NC(=S)N1CCN(C(=O)C2CCCO2)CC1 (configuration not stated) | -8 | 1 | 92 | 6 | / | /
N/C(=N\OC(=O)COc1ccc2ccccc2c1Br)c1ccncc1 | / | 0 | 96 | 3 | / | /
Cc1cccc(NC(=O)CCS(=O)(=O)c2ccc(Br)cc2)c1 | 3 | 0 | 100 | 3 | / | /
CC(C)CN1C(=O)c2ccc(NC(=O)Cc3ccccc3)cc2C1=O | -6 | 0 | 108 | 0 | / | /
COc1cc(Nc2ncnc(N)n2)cc(OC)c1 | 5 | 0 | 59* | 0 | 105 | 110
Cc1nn(-c2ccc(F)cc2)c(Cl)c1/C=C(/CC(=O)O)c1nc2ccccc2s1 | -2 | / | / | / | / | /
CCCCC(CC)C(=O)N1CCN(C(=O)c2ccco2)CC1 (configuration not stated) | -2 | 0 | 94 | 3 | / | /
CCCCCn1nc(C(=O)OCc2nnc(-c3ccccc3)o2)c2ccccc2c1=O | 5 | 0 | 107 | 0 | / | /
Cc1cccc(CSc2nc3sc(C)c(C)c3c(=O)n2Cc2ccco2)c1 | 28 | 0 | 93 | 0 | / | /
CCOC(=O)C1CCN(C(=O)COc2ccc(C(=O)c3ccccc3)cc2)CC1 | -2 | 0 | 64* | 1 | 94 | 92
Cc1nc2cc(-c3ccccc3)[nH]n2c(=O)c1C | 6 | 0 | 96 | 2 | 94 | 93
COc1c2ccc(OCC/C(C)=C/C(=O)C=C(C)C)cc2nc2occc12 | 2 | 0 | 119 | 0 | / | /
O=C1CCc2cc(S(=O)(=O)Nc3ccc(F)cc3)ccc2N1 | 3 | 0 | 87 | 2 | / | /
COc1ccc(CC(=O)OCC(=O)Nc2cc(Cl)ccc2C)cc1 | 6 | 0 | 63* | 0 | 98 | 92
CC(C)NC(=O)c1ccc(C(C)C)cc1 | 3 | 0 | 52* | 2 | 108 | 106
COc1ccc(OC)c(-n2nnnc2SCC(=O)NCCc2ccccc2)c1 | -3 | 0 | 53* | 0 | 114 | 114
Cc1ccc(F)cc1NC(=O)CSc1n[nH]c(N)n1 | -7 | 0 | 110 | 2 | / | /
CSc1ncc(C(=O)O)c(C)n1 | -6 | 0 | 99 | 0 | / | /
CCOc1ccc(N=Nc2c(=O)[nH]n3c(C)cc(C)nc23)cc1 | 3 | 1 | 52* | 2 | 100 | 110
SMILES | ATG4B inhibitor | Efflux pump inh | Yeast superoxide | GRK2 aptamer HTS | CR mimetic CP | DHE counter
CN(c1ccccc1)S(=O)(=O)c1ccc(C(=O)Nc2nnc(C3CC3)o2)cc1 | 0 | 0 | 95 | 0 | 98 | 100
CC(C)c1ccc(NC(=O)Cn2c(=O)oc3ccccc32)cc1 | 4 | 0 | 65* | 5 | 95 | 110
CC(C)Nc1ncnc2c1cnn2-c1ccccc1 | -6 | 0 | 103 | 0 | 108 | 89
Cc1cccc(NS(=O)(=O)c2ccc(C(=O)N3CCN(c4ccccc4O)CC3)cc2)c1C | -8 | 0 | 100 | 5 | / | /
Cc1cc(NC(=O)CSc2nnc(-c3ccc(S(=O)(=O)N4CCCC4)cc3)n2C)no1 | -16 | 0 | 51* | 2 | 90 | 108
Cc1cc(/C=N/NC(=O)C(O)(c2ccccc2)c2ccccc2)c(C)n1-c1ccc(C(=O)O)cc1 | 18 | 0 | 56* | 4 | 96 | 105
COc1ccccc1N1CCN(S(=O)(=O)c2ccc3c(c2)NC(=O)C(C)S3)CC1 (configuration not stated) | -4 | 0 | 115 | 2 | / | /
O=C(Nc1ccc(C(=O)c2ccc(C(=O)O)c(C(=O)O)c2)cc1)c1ccccc1 | 1 | 0 | 97 | 1 | / | /
CCN1CCN(c2cc(N3CCN(C(=O)c4ccco4)CC3)c3c4c(onc24)-c2ccccc2C3=O)CC1 | 24 | 0 | 127 | 0 | / | /
COc1cc(/C=C2/C(=N)N3C=CSC3=NC2=O)ccc1OCCCOc1ccccc1C | -1 | 0 | 103 | 3 | / | /
COc1ccccc1C(=O)Nc1ccnn1C1CCN(Cc2ccc3nonc3c2)CC1 | -7 | 0 | 73 | 2 | / | /
COc1cc(C2C3=C(CC(C)(C)CC3=O)N(C)C3=C2C(=O)CC(C)(C)C3)cc(Br)c1O | 3 | 0 | 99 | 0 | / | /
Cc1cc(C)c(NC(=O)CN2CCN(c3ccccn3)CC2)c(C)c1 | 6 | 0 | 99 | 4 | 105 | 101
O=C1/C(=C/c2cccs2)CCC/C1=C\c1cccs1 | 6 | 0 | 92 | 4 | / | /
CC1CC(C)CN(S(=O)(=O)c2ccc(C(=O)N3CCCC3)cc2)C1 (configuration not stated) | 7 | 0 | 94 | 0 | / | /
O=C(N1CCCCC1)N1CCN(S(=O)(=O)c2cccc([N+](=O)[O-])c2)CC1 | 3 | 0 | 90 | 0 | / | /
CCCn1nc(NC(=O)c2cccs2)c2cc3ccccc3nc21 | 6 | 0 | 99 | 33 | / | /
COc1ccc(Cl)cc1NC(=O)C(C)N1CCN(c2ccccn2)CC1 (configuration not stated) | -5 | 0 | 104 | 0 | 97 | 96
Cc1ccc(CSc2ncnc3onc(C)c23)cc1 | -8 | 0 | 58* | 2 | 112 | 111
O=C(O)c1[nH]c2ccccc2c1C(c1ccccc1)c1c(C(=O)O)[nH]c2ccccc12 | 12 | 0 | 152 | 51* | / | /
O=C(O)COc1ccc(Br)cc1C(c1c(C(=O)O)[nH]c2ccccc12)c1c(C(=O)O)[nH]c2ccccc12 | 24 | 0 | 89 | 21 | / | /
COc1cccc(-c2ccnc3[nH]n(-c4ccccc4)c(=O)c23)c1 | 3 | 0 | 106 | 1 | / | /
COc1ccccc1/C=N/OCc1cc(C(C)=O)ccc1OC | 1 | 0 | 102 | 0 | / | /
CC(=O)Nc1ccc(Nc2nnc(-c3ccc(C)c(S(=O)(=O)NCC4CCCO4)c3)c3ccccc23)cc1 (configuration not stated) | 2 | 0 | 86 | 0 | 107 | 104
